IDE exosite inh – exo-site inhibitors of human IDE, primary screen, biochemical, fluorescence anisotropy, probe displacement; Insulin-degrading enzyme (Homo sapiens), P14735; purified IDE, FL-6b probe fluorescence polarization; active compounds read low; z-score at 20 µM; 6.3% of 17,000 active; AID 1259349, 2017;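 active means z-score of -3 or lower, meaning strong loss of probe binding signal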;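 further: His-tagged human IDE residues 42-1019 made in E. coli with 30 nM FL-6b probe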
Numbers stand for hits; ! = a repeat was not active. The sample as a whole holds a higher share of hits than the screen did.

`O=C(C[C@@H]1CC[C@H](NC(=O)c2ccc3c(c2)OCO3)[C@@H](CO)O1)NCc1ccc(Oc2ccccc2)cc1` gave IDE exosite inh inactive.
Screening Cc1ccc(-c2ccc([C@@H]3[C@H](CO)N4C(=O)CN(C(=O)c5ccccc5)C[C@@H]34)cc2)cc1 returned IDE exosite inh inactive.
Screening O=C(Nc1cccc(F)c1)N1C[C@@H]2N[C@H](C1)C2c1ccc(-c2cccnc2)cc1 (some centres not stated) returned IDE exosite inh inactive.
COCCNC(=O)C[C@H]1CC[C@H]2[C@H](COc3ccc(NS(=O)(=O)c4ccc(Cl)cc4)cc3C(=O)N2C)O1 was read as IDE exosite inh inactive.
CCCC#Cc1ccc([C@@H]2[C@@H](CO)N3C(=O)CN(S(=O)(=O)Cc4ccccc4)C[C@H]23)cc1 was read as IDE exosite inh inactive.
For O=C(Cc1ccccc1)N1CC(=O)N2[C@H](CO)[C@@H](c3ccc(C#CCc4ccccc4)cc3)[C@@H]2C1 the results were IDE exosite inh inactive.
For COCC#Cc1ccc([C@@H]2[C@@H](CO)N3C(=O)CN(C(=O)C4CCC4)C[C@@H]23)cc1 the results were IDE exosite inh inactive.
CCS(=O)(=O)Nc1ccc2c(c1)C(=O)N(C)[C@H]1CC[C@@H](CC(=O)NCc3ccc(OC)cc3)O[C@@H]1CO2 was read as IDE exosite inh -4.24.
For C/C=C/c1ccc([C@H]2[C@@H](CO)N(C(=O)C3CCC3)[C@@H]2CNC(=O)CN(C)C)cc1 the results were IDE exosite inh inactive.
`COc1ccc(C#Cc2ccc([C@@H]3[C@H]4CN(C(=O)NC(C)C)CC(=O)N4[C@H]3CO)cc2)cc1` gave IDE exosite inh inactive.
Screening COc1ccc2c3c([nH]c2c1)[C@@H](CO)N(C(=O)Nc1ccc(F)cc1)CC31CN(C(=O)Nc2c(C)noc2C)C1 returned IDE exosite inh inactive.
Screening Cc1ccc(-c2ccc([C@@H]3[C@H]4CN(C(=O)Nc5ccccc5)CCCCN4[C@H]3CO)cc2)cc1 returned IDE exosite inh inactive.
O=C(Cc1ccccc1)N1CC(=O)N2[C@@H](CO)[C@H](c3ccc(C#CCc4ccccc4)cc3)[C@@H]2C1 was read as IDE exosite inh inactive.
CO[C@H](CN(C)Cc1ccc(-c2ccccn2)cc1)[C@H](C)CN(C(=O)Nc1ccc(F)cc1)[C@H](C)CO was read as IDE exosite inh inactive.
For N#C[C@H]1[C@@H](c2ccc(C#CC3CC3)cc2)[C@@H](CO)N1S(=O)(=O)c1ccccc1 the results were IDE exosite inh inactive.
Cc1ccccc1-c1ccc([C@H]2[C@H]3CN(C(=O)NC4CCCC4)CCCCN3[C@H]2CO)cc1 was read as IDE exosite inh -5.69.
`O=S(=O)(c1ccccc1F)N1CCCCN2[C@@H](CO)[C@@H](c3ccc(-c4cccnc4)cc3)[C@@H]2C1` gave IDE exosite inh -12.8.
`CC(C)NC(=O)N1[C@H](CO)[C@H]2c3ccccc3N(C)C[C@H]21` gave IDE exosite inh inactive.
Screening CO[C@@H]1CN(C)C(=O)c2ccc(NS(=O)(=O)c3c(C)noc3C)cc2OC[C@H](C)NC[C@H]1C returned IDE exosite inh inactive.
Screening O=C(Nc1ccc(F)cc1)N1CC(=O)N2[C@H](CO)[C@@H](c3ccc(C#Cc4ccccc4)cc3)[C@H]2C1 returned IDE exosite inh inactive.
Screening CC(=O)N1CCCCN2[C@H](CO)[C@@H](c3ccc(-c4cccc(C(=O)N(C)C)c4)cc3)[C@H]2C1 returned IDE exosite inh inactive.
CCCC(=O)Nc1ccc2c(c1)C(=O)N(C)[C@H]1CC[C@@H](CC(=O)N3CCCCC3)O[C@@H]1CO2 was read as IDE exosite inh inactive.
O=C(C1CCC1)N1C[C@@H]2[C@H](c3ccccc31)[C@@H](CO)N2C(=O)Nc1cccc(F)c1 was read as IDE exosite inh inactive.
`CCCNC(=O)N1CC(=O)N2[C@H](CO)[C@H](c3ccc(C#Cc4cccc(F)c4)cc3)[C@@H]2C1` gave IDE exosite inh -8.5.
`CN(C)C(=O)c1cccc(-c2ccc([C@@H]3[C@@H](CO)N4CCCCN(Cc5cccnc5)C[C@@H]34)cc2)c1` gave IDE exosite inh inactive.
Screening Cc1cccc(-c2ccc([C@@H]3[C@@H](CO)N4C(=O)CN(C(=O)c5cccnc5)C[C@H]34)cc2)c1 returned IDE exosite inh -4.19.
For CCCC#Cc1ccc([C@H]2[C@H](CO)N3C(=O)CN(C(=O)CN4CCOCC4)C[C@@H]23)cc1 the results were IDE exosite inh inactive.
`CC(C)CC#Cc1ccc([C@H]2[C@@H](CO)N3C(=O)CN(C(=O)c4cnccn4)C[C@H]23)cc1` gave IDE exosite inh inactive.
For CO[C@@H]1CN(C)C(=O)c2cc(NC(=O)c3ccc(Oc4ccccc4)cc3)ccc2OC[C@H](C)NC[C@@H]1C the results were IDE exosite inh -7.97.
`C[C@@H]1CN([C@@H](C)CO)C(=O)CCCn2cc(nn2)CO[C@@H]1CN(C)Cc1ccccc1` gave IDE exosite inh inactive.
